Results taken from publication PMC5540273 (PLoS ONE, 2017).
Read-outs that look alike come from different tables or passages of the source.

How the values were obtained:
[1] = system: STK36; settings: concentration: 1 μM, replicates: in singlicate; n = 1
[2] = system: STK39; settings: concentration: 1 μM, replicates: in singlicate; n = 1
[3] = system: SYK; settings: n = 1
[4] = system: SgK110; settings: concentration: 1 μM, replicates: in singlicate; n = 1
[5] = system: T1, TAK1; settings: concentration: 1 μM, replicates: in singlicate; n = 1
T1 construct: gene MAP3K7

[6] = system: TAOK1; settings: concentration: 1 μM, replicates: in singlicate; n = 1
[7] = system: TAOK2; settings: concentration: 1 μM, replicates: in singlicate; n = 1
[8] = system: TAOK3; settings: concentration: 1 μM, replicates: in singlicate; n = 1
[9] = system: TBK1; settings: concentration: 1 μM, replicates: in singlicate; n = 1
[10] = system: TEC; settings: concentration: 1 μM, replicates: in singlicate; n = 1
[11] = system: TESK1; settings: concentration: 1 μM, replicates: in singlicate; n = 1
[12] = system: TGFBR1; settings: concentration: 1 μM, replicates: in singlicate; n = 1
[13] = system: TGFBR2; settings: concentration: 1 μM, replicates: in singlicate; n = 1
[14] = system: TIE1; settings: concentration: 1 μM, replicates: in singlicate; n = 1
[15] = system: T2, TIE2; settings: concentration: 1 μM, replicates: in singlicate; n = 1
T2 construct: gene TEK

[16] = system: TLK1; settings: concentration: 1 μM, replicates: in singlicate; n = 1
[17] = system: TLK2; settings: concentration: 1 μM, replicates: in singlicate; n = 1
[18] = system: TNIK; settings: concentration: 1 μM, replicates: in singlicate; n = 1
[19] = system: TNK1; settings: concentration: 1 μM, replicates: in singlicate; n = 1
[20] = system: TNK2; settings: concentration: 1 μM, replicates: in singlicate; n = 1
[21] = concentration: 1 μM, replicates: in singlicate
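Further: KINOMEscan kinase panel screen.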

CS(=O)(=O)c1cccc(CNc2nc(Nc3ccc4c(c3)CCC(=O)N4)ncc2C(F)(F)F)c1
%Inh [1]: 0% | %Inh [2]: 0% | %Inh [3, 21]: 75% | %Inh [4]: 0% | %Inh [5]: 68% | %Inh [6]: 0% | %Inh [7]: 21% | %Inh [8]: 0% | %Inh [9]: 89% | %Inh [10]: 0% | %Inh [11]: 0% | %Inh [12]: 2% | %Inh [13]: 0% | %Inh [14]: 57% | %Inh [15]: 30% | %Inh [16]: 0% | %Inh [17]: 0% | %Inh [18]: 90.1% | %Inh [19]: 73% | %Inh [20]: 0%

Cc1ccc(C)c(NC(=O)Nc2ccc(C)c(-c3ccc(C(=O)Nc4ccncc4)cc3)c2)c1 [GSK1398473]
%Inh [1]: 2% | %Inh [2]: 5% | %Inh [3, 21]: 17% | %Inh [4]: 20% | %Inh [5]: 0% | %Inh [6]: 0% | %Inh [7]: 0% | %Inh [8]: 0% | %Inh [9]: 2% | %Inh [10]: 5% | %Inh [11]: 20% | %Inh [12]: 11% | %Inh [13]: 0% | %Inh [14]: 0% | %Inh [15]: 0% | %Inh [16]: 0% | %Inh [17]: 0% | %Inh [18]: 0% | %Inh [19]: 7% | %Inh [20]: 36%

Cc1cccc(Nc2nc(N[C@H]3CCCC[C@H]3N)ncc2C(N)=O)c1.Cl [GSK986310]
%Inh [1]: 58% | %Inh [2]: 12% | %Inh ([3]; 1 µM): 99.4% | %Inh [4]: 55% | %Inh [5]: 90.3% | %Inh [6]: 32% | %Inh [7]: 0% | %Inh [8]: 3% | %Inh [9]: 17% | %Inh [10]: 23% | %Inh [11]: 22% | %Inh [12]: 0% | %Inh [13]: 0% | %Inh [14]: 15% | %Inh [15]: 0% | %Inh [16]: 17% | %Inh [17]: 7% | %Inh [18]: 74% | %Inh [19]: 33% | %Inh [20]: 31%

CSc1ccc(NC2=C(c3ccc(Cl)cc3)C(=O)NC2=O)cc1 [SB-317658]
%Inh [1]: 15% | %Inh [2]: 0% | %Inh [3, 21]: 3% | %Inh [4]: 0% | %Inh [5]: 39% | %Inh [6]: 18% | %Inh [7]: 0% | %Inh [8]: 0% | %Inh [9]: 0% | %Inh [10]: 0% | %Inh [11]: 20% | %Inh [12]: 38% | %Inh [13]: 23% | %Inh [14]: 42% | %Inh [15]: 17% | %Inh [16]: 8% | %Inh [17]: 18% | %Inh [18]: 0% | %Inh [19]: 41% | %Inh [20]: 0%

Cn1cc(-c2ccc3c(c2)CCN3C(=O)Cc2cc(F)cc(F)c2F)c2c(N)ncnc21 [GSK2634140]
%Inh [1]: 0% | %Inh [2]: 0% | %Inh [3, 21]: 41% | %Inh [4]: 0% | %Inh [5]: 48% | %Inh [6]: 0% | %Inh [7]: 0% | %Inh [8]: 0% | %Inh [9]: 17% | %Inh [10]: 0% | %Inh [11]: 22% | %Inh [12]: 10% | %Inh [13]: 0% | %Inh [14]: 76% | %Inh [15]: 52% | %Inh [16]: 3% | %Inh [17]: 0% | %Inh [18]: 5% | %Inh [19]: 8% | %Inh [20]: 7%

CC(C)c1nc(-c2cccc(NS(=O)(=O)c3c(F)cccc3F)c2)c(-c2ccnc(Nc3ccc(N4CCOCC4)nc3)n2)s1.Cl [GSK1723980]
%Inh [1]: 100% | %Inh [2]: 10% | %Inh [3, 21]: 69% | %Inh [4]: 0% | %Inh [5]: 81% | %Inh [6]: 0% | %Inh [7]: 0% | %Inh [8]: 0% | %Inh [9]: 18% | %Inh [10]: 80% | %Inh [11]: 100% | %Inh [12]: 93.1% | %Inh [13]: 92.4% | %Inh [14]: 92.5% | %Inh [15]: 97.2% | %Inh [16]: 16% | %Inh [17]: 0% | %Inh [18]: 12% | %Inh [19]: 100% | %Inh [20]: 98.5%

COc1cccc(CC(=O)N2CCc3cc(-c4cn(C)c5ncnc(N)c45)ccc32)c1 [GSK2608899]
%Inh [1]: 17% | %Inh [2]: 22% | %Inh [3, 21]: 26% | %Inh [4]: 0% | %Inh [5]: 43% | %Inh [6]: 2% | %Inh [7]: 0% | %Inh [8]: 3% | %Inh [9]: 25% | %Inh [10]: 19% | %Inh [11]: 21% | %Inh [12]: 0% | %Inh [13]: 6% | %Inh [14]: 82% | %Inh [15]: 42% | %Inh [16]: 15% | %Inh [17]: 0% | %Inh [18]: 81% | %Inh [19]: 0% | %Inh [20]: 0%

CCn1c(-c2nonc2N)nc2c(-c3ccccc3)ncc(OCCCN)c21.O=C(O)C(F)(F)F.O=C(O)C(F)(F)F [GSK260205]
%Inh [1]: 0% | %Inh [2]: 7% | %Inh [3, 21]: 19% | %Inh [4]: 0% | %Inh [5]: 0% | %Inh [6]: 0% | %Inh [7]: 0% | %Inh [8]: 0% | %Inh [9]: 5% | %Inh [10]: 0% | %Inh [11]: 0% | %Inh [12]: 76% | %Inh [13]: 0% | %Inh [14]: 70% | %Inh [15]: 41% | %Inh [16]: 1% | %Inh [17]: 0% | %Inh [18]: 85% | %Inh [19]: 1% | %Inh [20]: 8%
